Experiment [1] in a line: Nuclear factor erythroid 2-related factor 2/antioxidant responsive element (Nrf2/ARE) small molecule agonists: qHTS cell viability counter screen in human keratinocytes (AID 1919968; active means well fitted curve in the direction sought with a large enough effect in the repeat runs; an effect the other way counts as inactive or inconclusive; further: nearly all actives have a fitted effect of over 55% in size). An outline of the steps:
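Fluorescence read-out from CellTiter-Fluor after 1 h at 37 C. Wells held HaCaT-derived ARE-luciferase reporter cells (1,500/well) treated 23 h with DMSO-dissolved compounds. Run in the same wells as the luciferase agonist read.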

Experiment [2] is described as follows: Nuclear factor erythroid 2-related factor 2/antioxidant responsive element (Nrf2/ARE) small molecule agonists: luciferase reporter gene qHTS assay in human keratinocytes (AID 1919969). Further: nearly all actives have a fitted effect of over 35% in size.
In experiment [3] the target is Gonadotropin-releasing hormone receptor (Homo sapiens) (UniProt P30968). Briefly: Human gonadotropin-releasing hormone receptor (GnRHR) small molecule agonists, calcium flux assay in GnRHR-HEK293 cells (AID 1920063). Further: nearly all actives have a fitted effect of over 35% in size. An outline of the steps: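 Calcium-dye fluorescence, Ex/Em=480/540, recorded every 1 sec over 3 min after compound addition to GnRHR-HEK293 cells. Cells had been seeded 18 hours earlier and dye-loaded for 1 hour at 37 C. Fifteen concentrations, triplicates.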

The target of experiment [4] is KiSS-1 receptor (Homo sapiens) (UniProt Q969F8). As to the kind of experiment: Human kisspeptin (KISS1R) small molecule agonists, calcium flux assay in KISS1R-HEK293 cells (AID 1920064; active means well fitted curve in the direction sought with a large enough effect in the repeat runs; an effect the other way counts as inactive or inconclusive). An outline of the steps: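 Calcium flux read-out: kinetic fluorescence at Ex/Em=480/540, 1 s intervals over 3 min, after pin-tool compound addition to dye-loaded KISS1R-HEK293 cells. Fifteen concentrations, triplicates.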

Experiment [5] in a line: G protein-coupled receptor (GPCR) small molecule agonists, calcium flux assay: HEK293 wild type cell line counter screen (AID 1920065). Put shortly: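 Agonist mode; 18 h seeding at 37 C, 1 h dye load at 37 C; compounds pinned from DMSO, ATP as positive control; kinetic fluorescence 480/540 nm, 3 min, 1 s reads; 15 concentrations, triplicate.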
Experiment [6] is described as follows: p53 small molecule agonists, cell-based qHTS assay with human liver microsomes (AID 1963577). An outline of the steps: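 Compounds act here after metabolic activation: human liver microsomes and NADPH, both at 0.5 mg/mL final, were co-added to p53RE-bla cells. Incubation ran 16 h at 37 C, followed by LiveBLAzer detection.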
A short description of experiment [7]: p53 small molecule agonists, cell-based qHTS assay with rat liver microsomes (AID 1963578). An outline of the steps:
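Read-out is beta-lactamase reporter fluorescence (LiveBLAzer, 2 h, room temperature, dark) in p53RE-bla cells treated 16 h at 37 C with compound, rat liver microsomes and NADPH, both 0.5 mg/mL final.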

Experiment [8] in a line: p53 small molecule agonists, cell-based qHTS assay with human liver microsomes: qHTS cell viability counter screen (AID 1963579). Further: nearly all actives have a fitted effect of over 45% in size. An outline of the steps: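 Cells carrying the p53 response-element beta-lactamase reporter are treated for 16 h at 37 C with test compounds in the presence of human liver microsomes and NADPH (both 0.5 mg/mL final); ATP-based CellTiter-Glo luminescence then reports viability.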

Experiment [9] in a line: p53 small molecule agonists, cell-based qHTS assay with rat liver microsomes: qHTS cell viability counter screen (AID 1963580). Further: nearly all actives have a fitted effect of over 45% in size. An outline of the steps:
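Luminescent ATP readout (CellTiter-Glo, 30 min at room temperature) reports viability of p53RE-bla HCT-116 cells after 16 h at 37 C with test compounds under metabolic activation by rat liver microsomes and NADPH at 0.5 mg/mL final each.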

Experiment [10] is described as follows: p53 small molecule agonists, cell-based qHTS assay: qHTS cell viability counter screen (AID 1963581). Further: nearly all actives have a fitted effect of over 45% in size. Put shortly: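 Cytotoxicity read-out: ATP-based luminescence (CellTiter-Glo, 30 min RT) measured in the same wells as the p53 reporter assay, HCT-116 p53RE-bla cells, 16 h compound exposure at 37 C.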
A short description of experiment [11]: p53 small molecule agonists, cell-based qHTS assay (AID 1963582; active means well fitted activation curve with a large enough effect in the signal ratio in the repeat runs, not every such curve was filed as active; the % refers to the signal ratio). Put shortly: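 Fluorescence intensity read-out of a beta-lactamase reporter under a p53 response element. Cells were exposed to DMSO-dissolved compounds for 16 h at 37 C, then developed with FRET substrate for 2 h at RT.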
Experiment [12] has as its target 5-hydroxytryptamine receptor 2A (Homo sapiens) (UniProt P28223). Briefly: 5-hydroxytryptamine receptor 2A (HTR2A) small molecule antagonists, cell-based qHTS assay (AID 1963586). Further: nearly all actives have a fitted effect of over 45% in size. Put shortly:
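CHO cells stably expressing human HTR2A were plated for 18 h at 37 C, then loaded with calcium dye for 1 h. Compounds were preincubated 5 min at room temperature before DOI (4 nM solution) was added. Kinetic fluorescence was read for 3 min.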

For experiment [13] the target is unchanged. Briefly: 5-hydroxytryptamine receptor 2A (HTR2A) small molecule agonists, cell-based qHTS assay (AID 1963587). Further: nearly all actives have a fitted effect of over 30% in size. Further: potency means the concentration at half of the fitted maximal effect. An outline of the steps: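 HTR2A-CHO cells, plated 18 h at 37 C/5% CO2, dye-loaded 1 h at 37 C; compounds in DMSO added by pin tool (agonist mode). Intracellular calcium flux read as kinetic fluorescence on FDSS over 2 min at 1 s intervals.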

In experiment [14] the target is Muscarinic acetylcholine receptor M1 (Homo sapiens) (UniProt P11229). Briefly: Cholinergic receptor muscarinic 1 (CHRM1) small molecule antagonists, cell-based qHTS assay (AID 1963588). Further: nearly all actives have a fitted effect of over 40% in size. Further: potency means the concentration at half of the fitted maximal effect. An outline of the steps:
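Compounds were tested at 15 concentrations in three independent runs. Dye-loaded CHRM1-CHO cells were exposed 5 min at room temperature before stimulation by acetylcholine added at 50nM. Intracellular calcium was read kinetically on FDSS for 3 min.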

The target is the same in experiment [15]. As to the kind of experiment: Cholinergic receptor muscarinic 1 (CHRM1) small molecule agonists, cell-based qHTS assay (AID 1963589). Further: nearly all actives have a fitted effect of over 35% in size. An outline of the steps:
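Calcium flux read-out: kinetic fluorescence at 1 sec intervals after pin-tool compound addition to dye-loaded CHRM1-CHO cells (human M1). Agonist mode; 15 concentrations tested in triplicate independent runs.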

The nature of experiment [16]: cAMP Responsive Elements (CRE) small molecule antagonists, cell-based qHTS assay (AID 1963591; active means well fitted inhibition curve with a large enough effect in the signal ratio in the repeat runs, not every such curve was filed as active; the % refers to the signal ratio). An outline of the steps: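 HEK293T CRE-bla; 18 h preincubation; compound pin-transfer; NKH477 0.25 uM final, 3 h, 37 C; LiveBLAzer FRET substrate 2 h RT.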
Experiment [17] has as its target Beta-2 adrenergic receptor (Homo sapiens) (UniProt P07550). As to the kind of experiment: Adrenergic beta2 receptor (ADRB2) small molecule antagonists, cell-based qHTS assay (AID 1963592). Further: nearly all actives have a fitted effect of over 50% in size. Further: potency means the concentration at half of the fitted maximal effect. An outline of the steps:
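Assay format: CHO-ADRB2 cells, 18-20hr seeding at 37C/5% CO2, then compound plus 1nM isoproterenol agonist mix for 0.5hr RT. Homogeneous time-resolved fluorescence cAMP detection after 1hr, expressed as 665/615 nm ratio.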

The target in experiment [18] is D(2) dopamine receptor (Homo sapiens) (UniProt P14416). Briefly: Dopamine D2 receptor (DRD2) small molecule agonists, cell-based qHTS assay (AID 1963594). Further: nearly all actives have a fitted effect of over 35% in size. Put shortly:
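HEK293 cells stably expressing DRD2 were cultured 24 h at 37 C, then given Ro20-1724 (0.1 mM final) and compounds for 10 min at room temperature. NKH477 (200nM) was then added for 30 min. cAMP was read by HTRF.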

The target is the same in experiment [19]. As to the kind of experiment: Dopamine D2 receptor (DRD2) small molecule antagonists, cell-based qHTS assay (AID 1963595; active means well fitted inhibition curve with a large enough effect in the signal ratio in the repeat runs, with a control signal flat; the % refers to the signal ratio). Put shortly: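 Stable D2 receptor HEK293 line, 24 h after seeding. Compound preincubated 10 min, then quinpirole (12 nM) with forskolin analogue NKH477 (200 nM), 30 min, room temperature. Detection by time-resolved FRET of cAMP.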
Experiment [20] is described as follows: cAMP Responsive Elements (CRE) small molecule agonists, cell-based qHTS assay (AID 1963590). Put shortly: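 Beta-lactamase reporter readout: LiveBLAzer B/G FRET substrate, 2 h at room temperature, added after 3 h compound treatment of CRE-bla HEK 293T cells at 37 C/5% CO2.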

Results filed as inconclusive are left out. Active and inactive are the calls of the source. Unless noted, the call rests on the fitted dose curve.

Sequence of 5-hydroxytryptamine receptor 2A (Homo sapiens) (P28223 whole entry, looked up): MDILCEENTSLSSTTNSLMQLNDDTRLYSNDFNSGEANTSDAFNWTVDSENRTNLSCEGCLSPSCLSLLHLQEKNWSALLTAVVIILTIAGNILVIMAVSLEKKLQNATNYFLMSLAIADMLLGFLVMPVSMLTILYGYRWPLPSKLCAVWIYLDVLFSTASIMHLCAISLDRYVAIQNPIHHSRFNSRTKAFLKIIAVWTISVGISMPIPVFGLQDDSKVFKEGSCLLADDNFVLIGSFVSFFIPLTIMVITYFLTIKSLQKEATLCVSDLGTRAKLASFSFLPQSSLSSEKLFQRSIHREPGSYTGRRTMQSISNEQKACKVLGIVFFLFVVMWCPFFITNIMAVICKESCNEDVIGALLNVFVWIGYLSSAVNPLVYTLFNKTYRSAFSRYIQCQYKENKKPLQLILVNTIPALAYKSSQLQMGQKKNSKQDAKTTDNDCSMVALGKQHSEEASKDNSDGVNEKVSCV
Sequence of D(2) dopamine receptor (Homo sapiens) (P14416 whole entry, looked up): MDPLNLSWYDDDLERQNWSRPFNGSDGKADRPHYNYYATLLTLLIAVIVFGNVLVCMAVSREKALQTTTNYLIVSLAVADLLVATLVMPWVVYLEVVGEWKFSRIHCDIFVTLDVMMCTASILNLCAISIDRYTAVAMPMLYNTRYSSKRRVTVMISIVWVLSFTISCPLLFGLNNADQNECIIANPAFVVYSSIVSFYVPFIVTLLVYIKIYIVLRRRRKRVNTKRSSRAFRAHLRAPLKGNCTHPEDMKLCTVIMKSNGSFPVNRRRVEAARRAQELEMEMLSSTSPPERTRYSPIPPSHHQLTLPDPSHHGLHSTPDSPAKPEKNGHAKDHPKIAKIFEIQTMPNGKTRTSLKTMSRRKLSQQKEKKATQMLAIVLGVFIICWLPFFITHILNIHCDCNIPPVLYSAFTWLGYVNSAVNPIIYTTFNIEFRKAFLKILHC
Sequence of Gonadotropin-releasing hormone receptor (Homo sapiens) (P30968 whole entry, looked up): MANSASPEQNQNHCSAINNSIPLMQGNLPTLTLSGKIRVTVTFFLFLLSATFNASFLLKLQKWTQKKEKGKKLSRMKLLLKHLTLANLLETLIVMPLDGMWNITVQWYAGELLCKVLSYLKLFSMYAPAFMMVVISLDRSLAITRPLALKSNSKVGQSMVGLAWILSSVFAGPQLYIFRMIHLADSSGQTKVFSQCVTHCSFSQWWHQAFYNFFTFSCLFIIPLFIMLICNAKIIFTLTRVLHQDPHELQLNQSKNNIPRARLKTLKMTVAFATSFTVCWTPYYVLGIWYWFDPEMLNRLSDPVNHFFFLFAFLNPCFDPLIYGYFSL
Sequence of KiSS-1 receptor (Homo sapiens) (Q969F8 whole entry, looked up): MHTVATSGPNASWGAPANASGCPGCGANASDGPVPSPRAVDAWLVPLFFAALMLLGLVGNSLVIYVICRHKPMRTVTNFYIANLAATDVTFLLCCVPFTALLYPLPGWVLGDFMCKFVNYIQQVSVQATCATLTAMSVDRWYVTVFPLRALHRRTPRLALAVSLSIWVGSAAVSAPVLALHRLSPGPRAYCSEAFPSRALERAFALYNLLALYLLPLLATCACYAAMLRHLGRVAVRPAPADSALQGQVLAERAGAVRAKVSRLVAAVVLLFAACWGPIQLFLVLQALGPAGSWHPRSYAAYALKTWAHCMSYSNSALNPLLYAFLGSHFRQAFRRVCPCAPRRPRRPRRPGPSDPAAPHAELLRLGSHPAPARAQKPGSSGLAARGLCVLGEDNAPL
Sequence of Beta-2 adrenergic receptor (Homo sapiens) (P07550 whole entry, looked up): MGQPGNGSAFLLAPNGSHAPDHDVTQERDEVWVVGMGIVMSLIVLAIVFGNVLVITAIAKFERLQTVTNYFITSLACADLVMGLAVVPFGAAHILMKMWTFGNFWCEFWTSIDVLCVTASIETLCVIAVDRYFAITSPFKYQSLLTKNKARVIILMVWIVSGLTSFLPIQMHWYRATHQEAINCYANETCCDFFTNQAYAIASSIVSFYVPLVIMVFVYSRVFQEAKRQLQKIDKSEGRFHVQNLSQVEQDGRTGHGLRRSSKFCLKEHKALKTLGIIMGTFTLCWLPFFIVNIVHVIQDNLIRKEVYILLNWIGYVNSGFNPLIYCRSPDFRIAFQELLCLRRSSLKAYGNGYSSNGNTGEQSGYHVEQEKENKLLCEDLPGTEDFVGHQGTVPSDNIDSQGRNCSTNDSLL
Sequence of Muscarinic acetylcholine receptor M1 (Homo sapiens) (P11229 whole entry, looked up): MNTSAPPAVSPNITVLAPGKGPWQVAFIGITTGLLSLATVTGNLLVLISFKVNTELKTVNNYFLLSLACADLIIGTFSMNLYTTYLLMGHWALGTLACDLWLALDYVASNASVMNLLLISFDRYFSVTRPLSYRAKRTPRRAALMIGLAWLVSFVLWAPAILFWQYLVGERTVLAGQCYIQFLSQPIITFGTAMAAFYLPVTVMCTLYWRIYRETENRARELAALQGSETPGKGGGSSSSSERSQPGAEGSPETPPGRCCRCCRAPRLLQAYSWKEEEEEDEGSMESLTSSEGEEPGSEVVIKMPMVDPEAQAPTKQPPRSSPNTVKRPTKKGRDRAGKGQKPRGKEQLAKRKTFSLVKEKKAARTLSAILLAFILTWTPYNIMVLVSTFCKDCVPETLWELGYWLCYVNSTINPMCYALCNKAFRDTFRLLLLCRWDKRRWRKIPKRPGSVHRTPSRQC

As for `Oc1cc(Cl)cc(Cl)c1`, the Potency result in [1], in [2], in experiment [3], in experiment [4], in experiment [5] and in experiment [6] was “inactive” in each case. The Potency entry in experiment [7], in experiment [8], in experiment [9], in [10], in experiment [11] and in experiment [12] was “inactive” throughout. Further, the Potency result in experiment [13], in experiment [14], in [15], in experiment [16], in experiment [17] and in experiment [18] was “inactive” in each case. Besides, in experiment [19], the Potency result was “inactive”.
With `COc1ccc2c(c1OC)C(=O)O[C@H]2[C@@H]1c2cc3c(cc2CCN1C)OCO3`, the Potency result in [1], in experiment [2], in [3], in experiment [4], in experiment [5] and in [6] was “inactive” throughout. For the same molecule, the Potency result in experiment [7], in experiment [8], in experiment [9], in [10], in experiment [11] and in [12] was “inactive” each time. The Potency entry in experiment [20], in [16], in [17] and in [19] was “inactive” throughout.
Consider `ClCCCCl`, for which the Potency result in experiment [1], in experiment [2], in experiment [3], in experiment [4], in experiment [5] and in experiment [6] was “inactive” each time. Besides, the Potency result in experiment [7], in experiment [8], in experiment [9], in experiment [10], in experiment [11] and in experiment [12] was “inactive” each time. Besides, the Potency result in experiment [13], in [15], in experiment [20], in experiment [16] and in experiment [19] was “inactive” each time.
Consider `C=CC(=O)N(C)C`, for which the Potency entry in experiment [1], in experiment [2], in [3], in experiment [4], in experiment [5] and in experiment [6] was “inactive” each time. Also, the Potency entry in experiment [7], in experiment [8], in experiment [9], in experiment [10], in [11] and in experiment [12] was “inactive” each time. The Potency result in [13], in [14], in experiment [15], in [20], in experiment [17] and in experiment [19] was “inactive” throughout.
As to `COc1cc(CC(C)N)cc2c1OCO2` (stereo unspecified), the Potency entry in experiment [1], in experiment [2], in [3], in experiment [4], in [5] and in experiment [6] was “inactive” throughout. Further, the Potency entry in experiment [7], in experiment [8], in experiment [9], in experiment [10], in [11] and in experiment [15] was “inactive” throughout. Besides, the Potency entry in [20], in [16], in experiment [18] and in experiment [19] was “inactive” each time. The values for the Potency in experiment [13], in experiment [14] and in experiment [17] were 1.44 µM (active), 15.6 µM (active) and 32 µM (active), respectively.
On to `COC(=O)C(c1ccccc1)C1CCCCN1` (stereo unspecified), for which the Potency entry in experiment [1], in experiment [2], in [3], in experiment [4], in experiment [5] and in experiment [6] was “inactive” throughout. For the same molecule, the Potency entry in experiment [7], in [8], in [9], in experiment [10], in experiment [11] and in experiment [12] was “inactive” in each case. For the same molecule, the Potency entry in experiment [15], in experiment [20], in experiment [16], in experiment [17], in [18] and in [19] was “inactive” throughout. Also, the Potency in [14] is 26.6 µM (active).
As for `CCS(=O)(=O)C(C)(C)S(=O)(=O)CC`, the Potency entry in [1], in [2], in experiment [3], in [4], in experiment [5] and in experiment [6] was “inactive” in each case. Also, the Potency result in [7], in experiment [8], in [9], in experiment [10], in experiment [11] and in experiment [12] was “inactive” each time. In addition, the Potency entry in [13], in experiment [15], in experiment [20], in experiment [16], in experiment [17] and in experiment [19] was “inactive” throughout.
